Where “and” joins values, the source holds several entries; their conditions need not be identical. Identical values can stand only once. Out of some 5,500 compounds screened, about 2,000 (36%) were called active. Not shown: some 18% with an inconclusive outcome. Cut-off read from the data, not from the text of the source: active = normalized growth mostly below about 0.91 (no sharp cut-off); inconclusive = no clear call, values can overlap the other calls; inactive = mostly above about 0.92. This is one part of the list.
Experiment: chemical genetic growth profiling, strain panel (AID 1159580);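 note: tested at 20 µM; growth read once vehicle control cultures reached saturation at 30 °C; 1 = growth at the plate median or of vehicle wells; lower values mean less growth of the strain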
Conditions: S. cerevisiae deletion strains, growth OD

Measured: normalized growth

C[C@H](COc1ccccc1)N[C@H](C)[C@H](O)c1ccc(O)cc1
inactive: locus YAL021C, strain ccr4, hits give low values 0.964 | locus YAL026C, strain drs2, hits give low values 0.974 | locus YAL030W, strain snc1, hits give low values 0.999 | locus YBL061C, strain skt5, hits give low values 1.01 | locus YBR009C, strain hhf1, hits give low values 1 | locus YBR021W, strain FUR4, hits give low values 0.986 | locus YBR023C, strain chs3, hits give low values 0.981 | locus YBR171W, strain sec66, hits give low values 0.997 | locus YBR229C, strain ROT2, hits give low values 0.995 | locus YBR231C, strain swc5, hits give low values 0.988 | locus YBR279W, strain paf1, hits give low values 0.982 | locus YCL011C, strain gbp2, hits give low values 1 | locus YCL016C, strain dcc1, hits give low values 0.979 | locus YCL029C, strain bik1, hits give low values 0.996 | locus YCL061C, strain MRC1, hits give low values 0.986 | locus YCL069W, strain vba3, hits give low values 0.997 | locus YCR088W, strain abp1, hits give low values 0.998 | locus YDL005C, strain med2, hits give low values 0.999 | locus YDL035C, strain GPR1, hits give low values 1.03 | locus YDL040C, strain nat1, hits give low values 0.994 | locus YDL074C, strain BRE1, hits give low values 1.03 | locus YDL101C, strain DUN1, hits give low values 1 | locus YDL185W, strain tfp1, hits give low values 0.992 | locus YDL192W, strain arf1, hits give low values 0.998 | locus YDR001C, strain nth1, hits give low values 0.992 | locus YDR069C, strain doa4, hits give low values 0.998 | locus YDR101C, strain arx1, hits give low values 1.01 | locus YDR137W, strain rgp1, hits give low values 0.963 | locus YDR150W, strain NUM1, hits give low values 1 | locus YDR159W, strain sac3, hits give low values 0.99 | locus YDR162C, strain NBP2, hits give low values 1 | locus YDR195W, strain ref2 0.993 | locus YDR297W, strain sur2, hits give low values 0.99 | locus YDR318W, strain mcm21, hits give low values 0.994 | locus YDR334W, strain swr1, hits give low values 0.996 | locus YDR335W, strain msn5, hits give low values 1 | locus YDR388W, hits give low values 0.997 | locus YDR392W, strain spt3, hits give low values 0.952 | locus YDR502C, strain sam2, hits give low values 1.01 | locus YEL003W, strain gim4, hits give low values 1 | locus YEL037C, strain rad23, hits give low values 0.997 | locus YEL061C, strain CIN8 (second series), hits give low values 0.996 | locus YEL061C, strain CIN8, hits give low values 1 | locus YER015W, strain faa2, hits give low values 1 | locus YER016W, strain bim1, hits give low values 1.01 | locus YER110C, hits give low values 0.975 | locus YER111C, strain swi4, hits give low values 0.988 | locus YER155C, strain BEM2 (second series), hits give low values 0.983 | locus YER155C, strain BEM2, hits give low values 0.986 | locus YER167W, strain BCK2, hits give low values 0.985 | locus YFR010W, strain ubp6, hits give low values 0.996 | locus YGL078C, strain dbp3, hits give low values 0.98 | locus YGL086W, strain mad1, hits give low values 1.01 | locus YGL167C, strain pmr1, hits give low values 1 | locus YGL173C, strain kem1, hits give low values 1 | locus YGL227W, strain vid30, hits give low values 0.986 | locus YGL240W, strain doc1, hits give low values 0.988 | locus YGL248W, strain PDE1, hits give low values 0.993 | locus YGL253W, strain hxk2, hits give low values 1.01 | locus YGR078C, strain PAC10, hits give low values 1.01 | locus YGR135W, strain pre9, hits give low values 0.942 | locus YGR252W, strain gcn5, hits give low values 0.988 | locus YHR013C, strain ard1, hits give low values 0.969 | locus YHR027C, strain rpn1, hits give low values 0.997 | locus YHR030C, strain SLT2, hits give low values 0.993 and 1 | locus YHR079C, strain IRE1 (second series), hits give low values 0.991 | locus YHR079C, strain IRE1, hits give low values 0.985 | locus YHR094C, strain hxt1, hits give low values 0.974 | locus YHR129C, strain ARP1, hits give low values 0.992 | locus YHR142W, strain chs7, hits give low values 1 | locus YHR200W, strain rpn10, hits give low values 0.992 | locus YIL066C, strain RNR3, hits give low values 0.987 | locus YIL073C, strain SPO22, hits give low values 0.977 | locus YIL125W, strain kgd1, hits give low values 1 | locus YIR030C, strain dcg1, hits give low values 0.993 | locus YJL092W, strain hpr5, hits give low values 0.992 | locus YJL095W, strain BCK1 (second series), hits give low values 0.998 | locus YJL095W, strain BCK1, hits give low values 0.965 and 1 | locus YJL115W, strain asf1, hits give low values 0.996 | locus YJL129C, strain trk1, hits give low values 0.993 | locus YJL134W, strain LCB3, hits give low values 0.991 | locus YJL154C, strain vps35, hits give low values 0.998 | locus YJL164C, strain tpk1, hits give low values 0.996 | locus YJL166W, strain qcr8, hits give low values 0.989 | locus YJL168C, strain set2, hits give low values 0.99 | locus YJL187C, strain SWE1 (second series), hits give low values 0.985 | locus YJL187C, strain SWE1, hits give low values 1.01
